Reference: PubChem BioAssay (NCATS)
Several values for one entry are separate records, joined by “and”; a condition that tells them apart may be missing. Equal values may be shown once. Results filed as inconclusive are left out. Activity calls are given as the source filed them. Unless noted, calls come from the whole dose curve; as a rule, active = well fitted curve in the direction sought with a large enough effect; inconclusive = small, poorly fitted or top-dose-only effect, or another doubt; inactive = no such curve, though single readings can be large; an effect the other way counts as inactive or inconclusive.

Columns and labels:
[1] = qHTS for Activators of Parkin Expression: LOPAC Validation Assay (FLuc Reporter) (AID 720573)
Method in brief: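 Cells seeded, 24 h; compounds pinned, 7-pt dose response; 24 h at 37 C/5% CO2; volume reduced; FLuc reagent 10 min RT; luminescence read. Normalization: DMSO = 0, positive control = 100%.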

[2] = qHTS assay for small molecule agonists of the antioxidant response element (ARE) signaling pathway measured by Nrf2-dependant transcriptional activity (AID 720636; active = well fitted curve in the direction sought with a large enough effect in the repeat runs; an effect the other way counts as inactive or inconclusive;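 note: HepG2 cells with an ARE-driven luciferase reporter; % of control where 0% means no effect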)
Method in brief: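 In HepG2 cells engineered with an Nrf2-responsive luciferase gene, ARE induction was quantified as luminescence after 16 hr compound treatment at 37 C.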

[3] = qHTS assay for small molecule agonists of the antioxidant response element (ARE) signaling pathway measured by Nrf2-dependant transcriptional activity - cell viability counter screen (AID 720653; active = well fitted curve in the direction sought with a large enough effect in the repeat runs; an effect the other way counts as inactive or inconclusive; note: % is set by controls: 0 for no effect and ±100 for the full control effect); details: ARE-bla HepG2 viability, CellTiter-Glo ATP luminescence, 16 h; max response: stronger effect = lower value
Method in brief: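 ARE-bla HepG2 cells (2,000/well) rested 5 hrs at 37C/5% CO2, then exposed to compounds in DMSO for 16 hrs. Viability was read in the same wells as intracellular ATP by luminescence, 30 min at room temperature after reagent addition.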

[4] = target: T1, Hexokinase-4 (Homo sapiens) + Glucokinase regulatory protein (Homo sapiens) (UniProt P35557+Q14397); assay: qHTS assay for inhibitors of recombinant human GCK-GKRP interaction: Diaphorase-coupled assay (AID 743205)
Method in brief: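 25 mM Hepes pH 7.6, 5 mM glucose, 0.4 mM ATP, 4 U/ml G6PDH; 10 nM each GST-GCK/FLAG-GKRP. Kinetic fluorescence read, 1/min × 30 min. Normalized: DMSO ± enzyme = max/min.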

[5] = target: T1, Hexokinase-4 (Homo sapiens) + Glucokinase regulatory protein (Homo sapiens); assay: qHTS assay for inhibitors of recombinant human GCK-GKRP interaction: ADP-Glo assay (AID 743206);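 note: plate controls were DMSO plus enzyme for no effect and no enzyme for full effect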
Method in brief: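 Pin-transferred compounds meet a 15 nM GST-GCK/15 nM FLAG-GKRP/2 uM S6P mix (dispense concentrations). ATP is then added to 0.4 mM final with 5 mM glucose, and the reaction runs 60 min at room temperature. ADP is quantified luminescently.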

[6] = target: T1, Hexokinase-4 (Homo sapiens) + Glucokinase regulatory protein (Homo sapiens); assay: qHTS assay for inhibitors of recombinant human GCK-GKRP interaction: HTRF assay (AID 743207);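 note: 0% = DMSO with GCK present and -100% = DMSO wells lacking GCK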
Method in brief: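 5 nM GST-GCK + 5 nM FLAG-GKRP + 2 uM S6P, pH 7.1 buffer (25 mM Hepes, 2 mM MgCl2, 25 mM KCl, 1 mM DTT, Tween/BSA); pin-transferred cpd; anti-FLAG XL665/anti-GST K; 60 min RT; HTRF.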

[7] = qHTS Assay for Identifying Gametocytocidal Compounds (AID 743244); note: potency is the fitted concentration of half-maximal effect;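 for max response: % is set by controls: 0 for no effect and ±100 for the full control effect; actives lower the fluorescent signal which means gametocytes are killed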; details: P. falciparum 3D7 stage III-V gametocytes, alamarBlue, 72 h; max response: stronger effect = lower value
Method in brief: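 3D7 gametocytes, stages III–V, 20,000/well; cpd 72 h, 37 °C/5% CO2; + alamarBlue 24 h; fluor. Ex 525/Em 598.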

[8] = qHTS assay for cell viability of the p53RE-bla HCT-116 cell line (AID 743292); note: % is set by controls: 0 for no effect and ±100 for the full control effect; nearly all actives have a fitted effect of over 55% in size
Method in brief: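 Intracellular ATP of p53RE-bla HCT-116 cells measured by luciferase luminescence following 16 h compound incubation at 37 C; DMSO-only wells served as vehicle controls.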

[9] = qHTS profiling for inhibitors of Plasmodium falciparum (3D7) proliferation (AID 743322; call rule not given here;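 note: infected erythrocytes exposed to compound for 72 h before lysis; 100% = DMSO vehicle wells and 0% = 0.29 µM artemisinin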); details: P. falciparum 3D7 proliferation; at 28.7 µM (top of the series) unless noted
Method in brief: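 Parasite DNA was quantified by SYBR Green I fluorescence (ex 485, em 535 nm) after overnight lysis in saponin/Triton buffer at room temperature. Cultures at 0.3% parasitemia and 2.5% hematocrit were first exposed to compound for 72 h at 37 C; signals were normalised to artemisinin (0.29 uM) and vehicle wells.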

[10] = qHTS profiling for inhibitors of Plasmodium falciparum (DD2) proliferation (AID 743323; call rule not given here); details: lower = more inhibition; at 28.7 µM (top of the series) unless noted
Method in brief: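 SYBR Green fluorescence (ex 485, em 535 nm) of lysed cultures gives parasite DNA content; wells normalized to artemisinin (0.29 uM) and DMSO controls. Infected red cells: 0.3% parasitemia, 2.5% hematocrit, 72 h, 37 C.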

[11] = qHTS profiling for inhibitors of Plasmodium falciparum (HB3) proliferation (AID 743324); details: Plasmodium falciparum HB3 blood-stage proliferation; at 28.7 µM (top of the series);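 note: 100% = DMSO vehicle wells and 0% = artemisinin-treated control wells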
Method in brief: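 SYBR Green fluorescence (485 ex/535 em) of lysed cultures, incubated overnight at room temperature in the dark, quantifies parasite DNA. Infected erythrocytes at 0.3% parasitemia and 2.5% hematocrit were exposed 72 h; values normalized to DMSO and 0.29 uM artemisinin controls.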

[12] = qHTS assay for measurement of the activity of small molecule inhibitors on Zika virus induced Caspase-3 activity in human iPSC derived neural progenitor cells (hNPCs) (AID 1224857); note: % of control where 0% means no effect; nearly all actives have a fitted effect of over 65% in size
Method in brief: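 Cells were plated at 350 per well and grown 16 to 20 hours. Compound pretreatment lasted one hour, after which ZIKV (2 FFU/cell) was added for 6 hours. Percent inhibition was normalized between uninfected and infected controls.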

[13] = qHTS for Activators of Parkin Expression: LOPAC Validation Assay (NLuc Reporter) (AID 720572)
Method in brief: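 Cells harboring the Parkin-promoter coincidence reporter were treated for 24 h at seven concentrations. NLuc output was measured sequentially after the FLuc channel and scaled between DMSO and positive control values.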

[14] = qHTS assay for small molecule antagonists of the retinoid-related orphan receptor gamma (ROR-gamma) signaling pathway - cell viability counter screen (AID 720652; active = well fitted curve in the direction sought with a large enough effect in the repeat runs; an effect the other way counts as inactive or inconclusive;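 note: CHO reporter cells with doxycycline-induced ROR-gamma expression; compound exposure lasted 16 hr before ATP read; % is set by controls: 0 for no effect and ±100 for the full control effect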)
Method in brief: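 ATP-based viability readout in the ROR-gamma reporter CHO cells after 16 hr compound exposure under doxycycline induction.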

[15] = qHTS assay for cell viability of HEK293 cells (AID 743288); details: ATP luminescence (CellTiter-Glo), 18 h; max response: stronger effect = lower value; note: % is set by controls: 0 for no effect and ±100 for the full control effect; nearly all actives have a fitted effect of over 50% in size
Method in brief: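 Viable-cell counts were inferred from luciferase-based ATP content in HEK293 cells seeded at 2,000/well, pre-incubated ≥5 h, then dosed with DMSO-solubilised compounds for 18 h at 37 C.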

T1 sequence (P35557 whole entry, looked up): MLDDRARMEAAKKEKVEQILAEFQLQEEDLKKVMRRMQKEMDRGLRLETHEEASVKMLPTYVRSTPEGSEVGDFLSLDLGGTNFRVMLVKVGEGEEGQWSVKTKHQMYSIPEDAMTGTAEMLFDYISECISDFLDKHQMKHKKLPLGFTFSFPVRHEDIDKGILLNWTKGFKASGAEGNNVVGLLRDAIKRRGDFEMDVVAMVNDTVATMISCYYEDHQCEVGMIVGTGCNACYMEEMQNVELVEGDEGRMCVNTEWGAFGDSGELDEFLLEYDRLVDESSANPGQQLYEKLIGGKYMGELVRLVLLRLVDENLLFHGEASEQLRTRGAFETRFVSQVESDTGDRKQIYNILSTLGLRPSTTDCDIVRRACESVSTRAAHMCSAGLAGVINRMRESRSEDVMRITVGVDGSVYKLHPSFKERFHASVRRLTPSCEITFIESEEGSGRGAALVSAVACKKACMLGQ
T1 sequence (Q14397 whole entry, looked up): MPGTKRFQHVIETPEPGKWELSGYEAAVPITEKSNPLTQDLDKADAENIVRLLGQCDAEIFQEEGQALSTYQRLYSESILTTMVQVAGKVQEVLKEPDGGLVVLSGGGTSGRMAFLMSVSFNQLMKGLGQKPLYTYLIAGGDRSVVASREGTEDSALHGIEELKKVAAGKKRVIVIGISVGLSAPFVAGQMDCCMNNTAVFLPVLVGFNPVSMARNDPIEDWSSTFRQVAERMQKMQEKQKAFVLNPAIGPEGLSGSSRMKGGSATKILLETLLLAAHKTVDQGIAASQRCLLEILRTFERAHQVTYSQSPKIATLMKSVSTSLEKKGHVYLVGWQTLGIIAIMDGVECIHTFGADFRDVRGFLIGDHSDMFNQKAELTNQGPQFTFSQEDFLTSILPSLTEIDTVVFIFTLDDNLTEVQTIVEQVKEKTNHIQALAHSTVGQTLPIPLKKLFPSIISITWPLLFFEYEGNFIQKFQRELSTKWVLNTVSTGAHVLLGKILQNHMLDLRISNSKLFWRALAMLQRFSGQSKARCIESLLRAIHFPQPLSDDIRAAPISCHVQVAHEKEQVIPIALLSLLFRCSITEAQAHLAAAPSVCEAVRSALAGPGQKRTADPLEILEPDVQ

Nc1ncn([C@@H]2O[C@H](CO)[C@@H](O)[C@H]2O)c(=O)n1
inactive: outcome [1] | outcome [2] | max response [3] -13.9% and 0.747% | outcome [4] | outcome [5] | Potency [6] | max response [7] -3.69% and 12.2% | outcome [8] | outcome [12]
121%: activity, percent of control [10]
103%: remaining parasite growth % (stronger effect = lower value) [9]
137%: remaining proliferation (% of control), lower = more inhibition [11]

CSc1ccc(C(=O)c2[nH]c(=O)[nH]c2C)cc1
inactive: outcome [4] | outcome [5] | Potency [6] | max response [7] 9.34% and 5.87% | outcome [12]

COc1cc(C(=O)OCCCN2CCCN(CCCOC(=O)c3cc(OC)c(OC)c(OC)c3)CC2)cc(OC)c1OC
inactive: Potency [13] | outcome [1] | outcome [4] | outcome [5] | Potency [6] | max response [7] -8.17% and 18.7% | outcome [12]

C[N+](C)(C)CCCCCCCCCC[N+](C)(C)C
inactive: outcome [4] | outcome [5] | Potency [6] | outcome [12]

Fc1ccc(C(c2ccc(F)cc2)N2CCN(C/C=C/c3ccccc3)CC2)cc1
inactive: outcome [4] | outcome [5] | Potency [6] | max response [7] 16.8% and 11% | outcome [12]

CC1=C(C)C(=O)C(CCCCC#CCCCC#CCO)=C(C)C1=O
inactive: Potency [13] | outcome [1] | outcome [4] | outcome [5] | Potency [6] | outcome [12]
active: Potency [7] 14.1 µM

FC(F)(F)c1ccccc1-n1ccnc1
inactive: Potency [13] | outcome [1] | outcome [4] | outcome [5] | Potency [6] | max response [7] 18.2% and -13.7% | outcome [12]

CN(C)CCN(Cc1cccs1)c1ccccn1
inactive: Potency [13] | outcome [1] | outcome [4] | outcome [5] | Potency [6] | max response [7] -13% and 5.58% | outcome [12]

CCN(CC)CCOCCOC(=O)C1(c2ccccc2)CCCC1
inactive: outcome [4] | outcome [5] | Potency [6] | outcome [12]

CCN(CC)CCNC(=O)c1ccc(NC(C)=O)cc1
inactive: Potency [13] | outcome [1] | outcome [4] | outcome [5] | Potency [6] | max response [7] 11.5% and -3.43% | outcome [12]

CN1CCN(CC(=O)N2c3ccccc3C(=O)Nc3cccnc32)CC1
inactive: outcome [4] | outcome [5] | Potency [6] | max response [7] 0.314% and 3.31% | outcome [12]

CCO/C([O-])=N/c1c[n+](N2CCOCC2)no1
inactive: Potency [13] | outcome [1] | outcome [4] | outcome [5] | Potency [6] | max response [7] -5.19% | outcome [12]

CC(C)NCC(O)c1cc(O)cc(O)c1 (stereo not given)
inactive: outcome [4] | outcome [5] | Potency [6] | max response [7] 4.9% and 20.6% | outcome [12]

Cc1cc(C)c(/C=C2\C(=O)Nc3ccccc32)[nH]1
inactive: Potency [13] | outcome [1] | outcome [4] | outcome [5] | Potency [6] | max response [7] -7.62% and 20.5% | outcome [12]

CN(C)CC[C@@H](c1ccc(Br)cc1)c1ccccn1
inactive: outcome [4] | outcome [5] | Potency [6] | max response [7] -2.43% and 14.2% | outcome [12]

CN/C(=C\[N+](=O)[O-])NCCSCc1ccc(CN(C)C)o1
inactive: Potency [13] | outcome [1] | max response [7] 33.4% | outcome [12]

CCCCOCCOCCOCc1cc2c(cc1CCC)OCO2
inactive: outcome [2] | outcome [14] | max response [3] -10.7% and -4.66% | max response [7] 3.05% | max response [15] -11.4% and -13.4% | outcome [8] | outcome [12]

C[C@H](CS)C(=O)N1CCC[C@H]1C(=O)O
inactive: Potency [13] | outcome [1] | outcome [4] | outcome [5] | Potency [6] | max response [7] -9.05% and 12% | outcome [12]

O=C(CCNNC(=O)c1ccncc1)NCc1ccccc1
inactive: Potency [13] | outcome [1] | outcome [4] | outcome [5] | Potency [6] | max response [7] -0.149% and 4.87% | outcome [12]

COCCc1ccc(OCC(O)CNC(C)C)cc1 (stereo not given)
inactive: outcome [4] | outcome [5] | Potency [6] | max response [7] -3.26% and -1.45% and -10.9% | outcome [12]

O=C(O)CP(=O)(O)O
inactive: Potency [13] | outcome [1] | outcome [4] | outcome [5] | Potency [6] | max response [7] -7.11% and 18.5% | outcome [12]

C(=C\c1ccccc1)/CN1CCN(C(c2ccccc2)c2ccccc2)CC1
inactive: Potency [13] | outcome [1] | outcome [4] | outcome [5] | Potency [6] | max response [7] -4.21% and 5.87% | outcome [12]

C=CCc1ccccc1OCC(O)CNC(C)C (stereo not given)
inactive: Potency [13] | outcome [1] | outcome [4] | outcome [5] | Potency [6] | max response [7] 17.2% | outcome [12]
